Of roughly 8,800 targets only a part is listed; those with a hit were picked by preference. About 0.5% of all pairs of compound and target were hits.

UniProt Q9Y5Z9, sequence (Q9Y5Z9 whole entry, looked up): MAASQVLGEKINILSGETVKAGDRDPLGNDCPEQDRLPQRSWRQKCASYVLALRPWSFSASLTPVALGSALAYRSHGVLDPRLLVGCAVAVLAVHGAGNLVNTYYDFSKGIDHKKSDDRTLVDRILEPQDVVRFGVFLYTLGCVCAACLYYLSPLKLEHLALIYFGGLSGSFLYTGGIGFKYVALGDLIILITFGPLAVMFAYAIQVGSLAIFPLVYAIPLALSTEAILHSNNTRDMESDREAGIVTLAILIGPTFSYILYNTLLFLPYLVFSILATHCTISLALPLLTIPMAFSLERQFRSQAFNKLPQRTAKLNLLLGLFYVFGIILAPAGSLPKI
UniProt Q6Q0C0, sequence (Q6Q0C0 whole entry, looked up): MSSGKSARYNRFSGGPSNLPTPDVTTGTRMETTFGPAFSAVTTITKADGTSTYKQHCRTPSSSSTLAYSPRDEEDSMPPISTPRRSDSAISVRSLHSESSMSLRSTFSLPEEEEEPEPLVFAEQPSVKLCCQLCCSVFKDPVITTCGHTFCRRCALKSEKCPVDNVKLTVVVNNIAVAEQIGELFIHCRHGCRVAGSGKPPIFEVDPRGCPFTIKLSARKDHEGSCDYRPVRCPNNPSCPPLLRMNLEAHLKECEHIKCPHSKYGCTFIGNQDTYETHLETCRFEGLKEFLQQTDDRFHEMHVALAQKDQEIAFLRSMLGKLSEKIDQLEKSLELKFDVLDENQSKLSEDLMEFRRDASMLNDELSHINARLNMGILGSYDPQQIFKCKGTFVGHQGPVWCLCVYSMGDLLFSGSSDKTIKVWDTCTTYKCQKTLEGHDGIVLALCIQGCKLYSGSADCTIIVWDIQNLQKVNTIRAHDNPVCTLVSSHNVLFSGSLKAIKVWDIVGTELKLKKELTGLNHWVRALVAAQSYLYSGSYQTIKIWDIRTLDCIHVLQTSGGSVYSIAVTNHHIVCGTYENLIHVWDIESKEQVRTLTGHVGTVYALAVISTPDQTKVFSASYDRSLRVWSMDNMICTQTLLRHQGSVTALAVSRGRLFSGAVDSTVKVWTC
UniProt P06753, sequence (P06753 whole entry, looked up): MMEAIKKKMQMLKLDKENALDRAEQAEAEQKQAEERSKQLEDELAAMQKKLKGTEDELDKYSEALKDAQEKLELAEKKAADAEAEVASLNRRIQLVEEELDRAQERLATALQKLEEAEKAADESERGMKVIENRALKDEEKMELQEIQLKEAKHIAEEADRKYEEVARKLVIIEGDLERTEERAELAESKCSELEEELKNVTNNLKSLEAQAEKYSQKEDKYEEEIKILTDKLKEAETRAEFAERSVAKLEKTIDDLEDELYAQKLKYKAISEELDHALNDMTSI
UniProt O60637, sequence (O60637 whole entry, looked up): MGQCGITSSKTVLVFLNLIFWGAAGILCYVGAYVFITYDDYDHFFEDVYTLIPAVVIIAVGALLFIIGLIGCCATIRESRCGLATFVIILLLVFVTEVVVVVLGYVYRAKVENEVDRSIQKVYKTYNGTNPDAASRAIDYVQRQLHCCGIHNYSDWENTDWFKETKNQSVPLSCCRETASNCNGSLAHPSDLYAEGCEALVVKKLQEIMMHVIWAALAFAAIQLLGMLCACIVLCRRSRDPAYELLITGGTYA
UniProt P10646, sequence (P10646 whole entry, looked up): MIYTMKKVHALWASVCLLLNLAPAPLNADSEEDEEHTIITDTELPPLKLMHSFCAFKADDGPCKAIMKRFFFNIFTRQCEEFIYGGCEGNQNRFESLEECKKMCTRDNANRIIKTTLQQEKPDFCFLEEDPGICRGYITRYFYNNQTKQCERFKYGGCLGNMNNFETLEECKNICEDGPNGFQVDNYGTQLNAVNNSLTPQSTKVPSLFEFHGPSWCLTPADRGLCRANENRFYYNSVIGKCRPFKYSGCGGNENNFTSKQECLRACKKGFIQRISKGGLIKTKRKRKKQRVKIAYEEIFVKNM
UniProt O95271, sequence (O95271 whole entry, looked up): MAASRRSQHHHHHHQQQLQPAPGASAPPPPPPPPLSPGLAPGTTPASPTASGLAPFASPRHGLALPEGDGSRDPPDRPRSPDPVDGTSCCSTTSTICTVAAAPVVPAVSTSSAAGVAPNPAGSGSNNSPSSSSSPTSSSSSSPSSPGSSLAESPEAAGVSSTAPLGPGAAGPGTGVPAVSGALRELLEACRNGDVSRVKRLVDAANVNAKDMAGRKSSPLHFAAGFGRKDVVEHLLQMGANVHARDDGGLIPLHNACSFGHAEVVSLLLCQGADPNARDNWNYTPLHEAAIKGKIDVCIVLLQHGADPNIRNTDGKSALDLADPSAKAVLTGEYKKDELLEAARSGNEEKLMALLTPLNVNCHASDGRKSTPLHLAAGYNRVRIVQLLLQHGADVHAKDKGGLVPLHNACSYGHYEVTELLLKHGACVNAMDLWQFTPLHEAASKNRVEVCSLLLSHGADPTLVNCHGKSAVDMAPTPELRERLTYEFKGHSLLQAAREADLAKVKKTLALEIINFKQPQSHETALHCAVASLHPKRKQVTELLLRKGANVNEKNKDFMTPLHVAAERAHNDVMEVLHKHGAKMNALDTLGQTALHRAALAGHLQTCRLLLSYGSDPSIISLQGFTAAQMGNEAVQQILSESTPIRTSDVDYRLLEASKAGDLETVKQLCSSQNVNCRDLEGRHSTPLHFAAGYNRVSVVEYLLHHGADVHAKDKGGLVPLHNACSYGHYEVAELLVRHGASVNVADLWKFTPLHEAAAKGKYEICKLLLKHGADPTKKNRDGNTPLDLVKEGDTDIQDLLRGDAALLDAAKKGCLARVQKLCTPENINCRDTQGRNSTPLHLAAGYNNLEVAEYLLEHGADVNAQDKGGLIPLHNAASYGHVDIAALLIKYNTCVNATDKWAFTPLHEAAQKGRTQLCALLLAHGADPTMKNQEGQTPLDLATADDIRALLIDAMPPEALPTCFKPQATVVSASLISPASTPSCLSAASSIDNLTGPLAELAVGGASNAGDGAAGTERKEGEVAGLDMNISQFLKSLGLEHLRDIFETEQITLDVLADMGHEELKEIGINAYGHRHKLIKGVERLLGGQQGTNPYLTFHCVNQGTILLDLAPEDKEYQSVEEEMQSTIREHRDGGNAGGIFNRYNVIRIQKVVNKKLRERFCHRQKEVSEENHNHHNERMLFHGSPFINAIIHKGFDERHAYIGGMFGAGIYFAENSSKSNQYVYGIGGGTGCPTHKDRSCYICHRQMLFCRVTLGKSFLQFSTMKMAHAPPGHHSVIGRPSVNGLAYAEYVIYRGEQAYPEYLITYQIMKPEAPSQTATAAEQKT
UniProt Q9NPG3, sequence (Q9NPG3 whole entry, looked up): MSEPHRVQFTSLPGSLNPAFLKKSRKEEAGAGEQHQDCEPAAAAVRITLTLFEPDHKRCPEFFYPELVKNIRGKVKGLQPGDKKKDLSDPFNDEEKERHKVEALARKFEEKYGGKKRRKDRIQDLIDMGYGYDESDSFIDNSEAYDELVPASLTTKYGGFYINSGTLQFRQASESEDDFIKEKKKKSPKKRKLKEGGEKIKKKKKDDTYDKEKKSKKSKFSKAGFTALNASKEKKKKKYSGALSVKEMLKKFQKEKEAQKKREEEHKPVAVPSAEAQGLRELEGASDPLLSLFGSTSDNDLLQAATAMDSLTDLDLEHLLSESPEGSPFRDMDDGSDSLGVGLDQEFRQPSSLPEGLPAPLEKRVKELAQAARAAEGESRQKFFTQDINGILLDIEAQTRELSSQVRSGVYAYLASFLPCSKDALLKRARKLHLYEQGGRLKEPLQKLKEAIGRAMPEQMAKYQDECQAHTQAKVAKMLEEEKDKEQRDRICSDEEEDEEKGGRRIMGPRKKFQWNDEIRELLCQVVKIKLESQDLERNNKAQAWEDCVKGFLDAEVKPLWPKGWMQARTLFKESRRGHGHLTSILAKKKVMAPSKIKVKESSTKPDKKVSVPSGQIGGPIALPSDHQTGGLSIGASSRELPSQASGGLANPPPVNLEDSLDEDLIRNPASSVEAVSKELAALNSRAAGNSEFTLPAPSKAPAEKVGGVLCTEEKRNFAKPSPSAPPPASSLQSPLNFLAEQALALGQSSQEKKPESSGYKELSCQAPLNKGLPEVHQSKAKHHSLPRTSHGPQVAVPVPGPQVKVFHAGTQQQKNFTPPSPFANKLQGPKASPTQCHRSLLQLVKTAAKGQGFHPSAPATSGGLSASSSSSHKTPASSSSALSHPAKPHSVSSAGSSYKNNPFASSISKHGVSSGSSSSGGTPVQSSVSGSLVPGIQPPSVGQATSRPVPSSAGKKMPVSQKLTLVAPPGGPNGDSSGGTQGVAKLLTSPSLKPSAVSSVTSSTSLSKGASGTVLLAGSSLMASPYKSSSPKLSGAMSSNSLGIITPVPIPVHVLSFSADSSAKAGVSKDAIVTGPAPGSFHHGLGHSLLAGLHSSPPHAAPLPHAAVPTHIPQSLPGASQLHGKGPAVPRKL
UniProt P15884, sequence (P15884 whole entry, looked up): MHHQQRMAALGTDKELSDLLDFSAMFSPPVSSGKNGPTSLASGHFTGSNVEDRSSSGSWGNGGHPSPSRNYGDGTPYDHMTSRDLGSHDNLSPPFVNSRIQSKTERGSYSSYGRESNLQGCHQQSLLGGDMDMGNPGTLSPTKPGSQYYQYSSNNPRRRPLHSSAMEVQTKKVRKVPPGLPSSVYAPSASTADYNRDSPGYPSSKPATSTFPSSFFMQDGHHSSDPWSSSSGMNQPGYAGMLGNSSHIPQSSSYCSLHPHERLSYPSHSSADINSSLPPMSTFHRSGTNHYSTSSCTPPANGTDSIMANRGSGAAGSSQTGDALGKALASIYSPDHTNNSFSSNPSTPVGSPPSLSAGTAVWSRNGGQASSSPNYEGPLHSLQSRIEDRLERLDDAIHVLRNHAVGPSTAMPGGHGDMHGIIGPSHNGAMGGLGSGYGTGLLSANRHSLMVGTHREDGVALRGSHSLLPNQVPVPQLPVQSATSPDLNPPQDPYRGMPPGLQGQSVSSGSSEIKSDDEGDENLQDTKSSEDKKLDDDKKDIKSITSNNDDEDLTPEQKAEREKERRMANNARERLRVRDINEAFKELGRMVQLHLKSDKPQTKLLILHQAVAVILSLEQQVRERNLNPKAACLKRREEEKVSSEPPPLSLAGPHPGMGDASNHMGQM

Compound in one test: CC1=C2C(=CC=C1)N=C(N(C2=O)C3=CC=CC=C3C)CN4C=NC5=C(N=CN=C54)N
Description: log2 fold change, soluble protein after heating vs DMSO (PISA); higher = thermal stabilisation; K562 lysate, 10 uM; active = over 0.2 and 3.5 SD of the protein, either way, in both replicates (recomputed). In a few lines:
(§1)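 To prepare the extract, K562 pellets were dounce-homogenised in PBS pH 7.4 with 1 mM MgCl2, giving crude material at 1 mg/mL protein. This was treated with 10 μM compound for 30 min, then heated in aliquots for 3 min over 48°C-58°C before pooling and addition of NP-40 to 0.5% at 4°C. Centrifugation at 21,000xg for 90 min left soluble protein in the supernatant, which TMTpro 16plex LC-MS/MS quantified with equalised channel sums. Results are log-two fold changes in thermal stability compared with solvent controls, from duplicates.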
As to TUBB6 (UniProt K7ES63), the log2 fold change was -0.028 (inactive). With TSPAN3 (UniProt O60637), the log2 fold change is 0.174 (inactive). On the same count and under the same terms, for TFPI isoform 2 (UniProt P10646) the value was 0.048 (inactive); for TMEM161B (UniProt Q8NDZ6), -0.076 (inactive).

As for TPM3 isoform 3 (UniProt P06753), the log2 fold change was -0.048 (inactive). Same read-out and setting: for TRAF7 (UniProt Q6Q0C0) the value was 0.007 (inactive); for UBR4 isoform 4 (UniProt Q5T4S7), -0.023 (inactive); for TUBB4A (UniProt M0QYM7), 0.016 (inactive). Take TCF3 (UniProt X6REB3): the log2 fold change is -0.031 (inactive). For the target UCP2 (UniProt P55851), the log2 fold change is -0.003 (inactive).

As to TFPI (UniProt P10646), the log2 fold change was -0.16 (inactive). On the same count and under the same terms, for TMC1 (UniProt Q8TDI8) the value was 0.038 (inactive); for TNKS (UniProt O95271), 0.023 (inactive); for UBIAD1 (UniProt Q9Y5Z9), -0.025 (inactive). Consider TRIM3 (UniProt O75382), for which the log2 fold change is 0.197 (inactive).

Take TEC (UniProt P42680): the log2 fold change was 0.114 (inactive). Consider UBN1 (UniProt Q9NPG3), for which the log2 fold change is 0.03 (inactive). Turning to UBAP2L (UniProt F8W726), the log2 fold change is -0.018 (inactive).

Compound in a further test: Cc1sc2c(c1C)C(c1ccc(Cl)cc1)=N[C@@H](CC(=O)OC(C)(C)C)c1nnc(C)n1-2
The test is described as above. In a few lines: as §1
On to TASP1 (UniProt Q9H6P5), for which the log2 fold change is 0.059 (inactive). Take U2AF1L5 (UniProt P0DN76): the log2 fold change was 0.002 (inactive).

Turning to TSPAN3 (UniProt O60637), the log2 fold change is 0.006 (inactive). For TUBB4A (UniProt P04350), the log2 fold change is 0.044 (inactive). In the case of TPM3 isoform 3 (UniProt P06753), the log2 fold change is -0.041 (inactive).

Regarding TEDC1 (UniProt Q86SX3), the log2 fold change is 0.058 (inactive). On the same count and under the same terms, for TRPM4 (UniProt Q8TD43) the value was -0.042 (inactive). Turning to TLE3 (UniProt H0YL70), the log2 fold change is -0.343 (inactive). Take TRAF7 (UniProt Q6Q0C0): the log2 fold change is -0.005 (inactive). Regarding TMEM154 (UniProt Q6P9G4), the log2 fold change is -0.073 (inactive). On the same count and under the same terms, for TCF4 (UniProt P15884) the value was 0.047 (inactive); for TNFAIP3 (UniProt P21580), 0.033 (inactive); for TFPT (UniProt P0C1Z6), -0.052 (inactive). The same measure, in the same setting: for TGFBR1 isoform 2 (UniProt P36897) the value was -0.004 (inactive). In the case of UBR4 isoform 4 (UniProt Q5T4S7), the log2 fold change was -0.284 (inactive).

TCF20 (UniProt Q9UGU0): the log2 fold change is -0.263 (inactive). TLE3 isoform 5 (UniProt Q04726): the log2 fold change is -0.069 (inactive). As for TNKS (UniProt O95271), the log2 fold change is 0.039 (inactive). As for UBIAD1 (UniProt Q9Y5Z9), the log2 fold change was -0.048 (inactive). In the case of UBN1 (UniProt Q9NPG3), the log2 fold change is -0.164 (inactive). With TNIK isoform 5 (UniProt Q9UKE5), the log2 fold change is -0.089 (inactive).
